IL1B secr inh: inhibitors of inflammasome signaling (IL-1 beta secretion); THP-1 LPS/ATP IL-1B secretion, AlphaLISA, 16 h; stronger effect = lower value; activity change, % at 57.5 µM; 360,000 compounds, 4.7% hits; in the data active = activity change below about -50%; inconclusive = mostly about -30% to -49%
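Secreted IL-1B measured by AlphaLISA bead assay after 16 h compound exposure of THP-1 cells; compounds (final up to 57.5 uM) added 1 h before LPS (250 ng/mL) and ATP (1.25 mM) stimulation; lower signal means less secretion.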
HT1080NT lethal: kills 2HG-producing HT-1080-NT fibrosarcoma cells; HT-1080-NT fibrosarcoma viability, CellTiter-Glo ATP luminescence, 48 h; Potency, µM (top dose mostly 46.1 µM), inactives show at the highest dose activity, negative = less viability, actives largely listed as cytotoxic; 360,000 compounds, 1.6% hits; AID 686970;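 note: NT is the 2HG producing partner of a matched IDH1 knockdown line; potency is the fitted concentration of half-maximal effect; 0% = DMSO-treated cells and -100% = media-only wells without cells; nearly all actives have a fitted effect of over 55% in size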
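Read-out is CellTiter-Glo luminescence after 10 minutes at room temperature, following 48 hours' compound treatment of HT-1080-NT cells (750 cells/well, RPMI, 5% FBS, 37 degrees C).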
TDP1 cell CPT: growth inhibition of DT40 Tdp1-/-;hTDP1 cells with camptothecin (screen for TDP1 inhibitors). chicken DT40 Tdp1-/-;hTDP1 cells + 20 nM CPT, ATP luminescence, 48 h. Potency, µM (doses to about 46.2 µM), without a hit: top-dose activity change, negative = growth inhibition, hits mostly inhibitors. 420,000 compounds, 12% hits. AID 686979; note: potency is the fitted concentration of half-maximal effect; nearly all actives have a fitted effect of over 55% in size
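Chicken DT40 Tdp1-/- cells complemented with human TDP1, 400 cells/well, exposed to compounds plus 20 nM camptothecin for at least 48 h at 37 C; viability read as ATP content by CellTiter-Glo luminescence.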
ELG1 repair inh: inhibitors of ELG1-dependent DNA repair in HEK293T cells; HEK293T ELG1-luciferase reporter, luminescence, 16 h; DNA damage induced by 5-fluorouridine; Potency, µM (titrated, usually from 46.1 µM), inactives show at the highest dose activity change, negative = inhibition, usual class: inhibitors; 330,000 compounds, 2.3% hits; AID 504467; note: potency is the fitted concentration of half-maximal effect; nearly all actives have a fitted effect of over 55% in size
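Quantitative HTS, concentration-response format. 2,000 cells/well co-treated with 5-fluorouridine and compound, 16 hr in 5% CO2 at 37 °C; ONE-Glo luminescence read after 30 min.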
HT1080 IDH1KD tx: kills HT-1080 cells with IDH1 knockdown; HT-1080 IDH1 knockdown viability, ATP luminescence, 48 h; Potency, µM (titrated, usually from 46.1 µM), for the others: at the top dose activity, negative = toxicity, actives largely listed as cytotoxic; 360,000 compounds, 2% hits;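 note: potency is the fitted concentration of half-maximal effect; 0% = DMSO wells and -100% = cell-free medium wells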
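In this qHTS, HT-1080 cells depleted of IDH1 are exposed for 48 h at 37 °C to compound titrations. Toxicity is scored from CellTiter-Glo luminescence, with DMSO as full viability and medium alone as none.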
DT40 TDP1 no CPT: qHTS for Inhibitors of human tyrosyl-DNA phosphodiesterase 1 (TDP1): qHTS in cells in absence of CPT; 420,000 compounds, 15% hits; DT40 Tdp1-/- hTDP1 cells, no CPT, ATP luminescence, 48 h; Potency, µM (doses to about 46.2 µM), for inactives: top-dose activity change, negative = growth inhibition, hits mostly inhibitors; note: potency is the fitted concentration of half-maximal effect; nearly all actives have a fitted effect of over 55% in size
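Chicken DT40 Tdp1-/- cells stably complemented with human TDP1 were seeded at 400 cells/well with DMSO in place of 20 nM camptothecin. After compound pinning, cells grew at least 48 hr at 37 °C; viability read by CellTiter-Glo luminescence.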
* = called active by the depositor; i = inactive; ? = inconclusive; nt = no result given; ! = a repeat was not active; [ ] = dose if it differs, or a comment. In the library only some 19% were active in any assay of this set; here they are far more common. Unless noted, calls come from the whole dose curve; as a rule, active = well fitted curve in the direction sought with a large enough effect; inconclusive = small, poorly fitted or top-dose-only effect, or another doubt; inactive = no such curve, though single readings can be large; an effect the other way counts as inactive or inconclusive. Unless noted, % is set by controls: 0 for no effect and ±100 for the full control effect.

SMILES	IL1B secr inh	HT1080NT lethal	TDP1 cell CPT	ELG1 repair inh	HT1080 IDH1KD tx	DT40 TDP1 no CPT
CN(C)CCc1cc2c(c3c1ccc1ccccc13)OCO2	-96*	?	21µM*!	?	?	21µM*!
CC(C)(C)NNC(=S)Nc1cccc(F)c1	nt	2.9µM*	?	-27%	5.8µM*	15µM*
CCOC(=O)C1CCCN(Cc2ccccc2OCC)C1 (stereo unspecified)	0	16%[9.24 µM]	-2%	8%	-22%	-26%
COc1ccc(Nc2ncc3c(n2)CC(c2ccccc2)CC3=O)cc1 (stereo unspecified)	7	4%[9.24 µM]	?	15µM*	-2%	?
COc1ccc2nc(/N=C/c3c(C)[nH]n(-c4ccc(C)cc4)c3=O)sc2c1	16	?	13µM*	?	?	?
CCN1C(=O)[C@@H]2Cc3c([nH]c4ccccc34)C(c3ccc(OC)cc3)N2C1=S (stereo partly specified)	-10	?	?	?	-22%	15µM*
CC(OC(=O)c1ccc(Cl)nc1)C(=O)NC1CCCC1 (stereo unspecified)	21	0%[9.24 µM]	-16%	?	5%	-13%
O=C(NCC(c1cccnc1)N1CCN(c2ccc(F)cc2)CC1)C1CCCCC1 (stereo unspecified)	-1	2%	?	-11%	-5%	?
C=CCC[C@H](CCCCC)OC(=O)/C=C/[C@@H](O)[C@H](O)C[C@@H](O)CC=C	-2	-28%	18µM*	nt	?	18µM*
CN(CC(=O)Nc1c(Cl)cccc1Cl)C(=O)C1CSC2(C)CCC(=O)N12 (stereo unspecified)	15	1%	-21%	-2%	0%	8%
O=C(CN1CCN(C(c2ccccc2)c2ccccc2)CC1)NCc1ccccc1	-26	-12%	5%	-17%	0%	?
CCOC(=O)N1CCN(c2c(NCc3ccc(N(C)C)cc3)c(=O)c2=O)CC1	-2	16%	-30%	0%	-3%	-20%
Cc1csc(CNC(=O)C2CCC(=O)N(CCc3cccc(F)c3)C2)n1 (stereo unspecified)	-9	15%	13%	16%	0%	1%
COc1cccc(NC(=O)CSc2nc3cc(OC)c(OC)cc3c3nc(-c4ccccc4)nn23)c1	nt	nt	6%	nt	nt	-25%
COc1ccc2[nH]c(=O)c(CN(C(=O)c3cccnc3)c3ccc(C)cc3C)cc2c1	-11	-23%	?	-8%	-2%	?
CCN(CC)CCN(Cc1cc2ccc(C)cc2[nH]c1=O)C(=S)Nc1ccccc1C(=O)OC	-77*	?	?	-1%	18µM*	?
CCCCc1c(-c2ccccc2OC)ncn1Cc1cccc(-c2ccccc2)c1	-98*	21µM*	12µM*	nt	?	6.5µM*
CCN(CC)S(=O)(=O)c1cc(NC(=O)Cn2ncc(Cl)c(Cl)c2=O)ccc1C	-59*	10µM*	3.7µM*	?	7.3µM*	2.3µM*
Cc1cc(C)n(S(=O)(=O)c2ccc3oc(=O)ccc3c2)n1	-17	0%	-19%	9%	17%	-37%
Cc1ccc(-c2noc(CCC(=O)N3CCN(c4cccc(C(F)(F)F)c4)CC3)n2)cc1	-5	-27%	?	-29%	-20%	?
Cc1ccc(Cl)cc1N1CCN(C(=O)CCCCCn2c(=O)[nH]c3ccccc3c2=O)CC1	nt	nt	0.73µM*	nt	nt	0.65µM*
CC(C)CN(CCCNC(=O)c1cc(-c2ccc(Br)s2)nc2ccccc12)CC(C)C	nt	nt	?	nt	nt	-26%
Cc1ccc(-n2cc(CN(C)Cc3nccn3C)c(-c3ccc(F)cc3)n2)cc1	-139*	?	?	-9%	?	?
Cc1ccc(C)c(N2CCN(C(=S)NC3CCCCC3)CC2)c1	0	2%	-2%	24%	0%	-14%
COc1ccccc1NC(=O)c1ccccc1-c1nc(-c2ccccc2OC)no1	-3	-15%	14µM*	?	?	6.3µM*
SMILES	IL1B secr inh	HT1080NT lethal	TDP1 cell CPT	ELG1 repair inh	HT1080 IDH1KD tx	DT40 TDP1 no CPT
CNC(C)C(=O)NC(C(=O)NC(C)C(=O)Nc1cccc2ccccc12)C(C)C (stereo unspecified)	0	8%	0%	nt	11%	-1%
Cc1cc(F)ccc1S(=O)(=O)Nc1nc2ccccc2nc1Cl	-51*	-9%	?	?	-9%	?
O=C(O)C1(Cc2nc3ccccc3[nH]2)CCCC1	22	-7%	?	-2%	15%	-9%
Cc1ccsc1C(=O)N(Cc1cc2cc3c(cc2nc1N1CCOCC1)CCC3)CC1CCCO1 (stereo unspecified)	nt	nt	-10%[9.04 µM]	nt	nt	-3%
CC(=O)N1CCc2cc(S(=O)(=O)NCCC(=O)NCCc3ccc(C)cc3)ccc21	0	-9%	29µM*	?	?	16µM*
CCN(CCc1ccccc1)c1ccc2c(c1)C1CC2CCN1Cc1ccccc1 (stereo unspecified)	35	-16%	6.5µM*	nt	-14%	5.8µM*
CCC(=O)OC1C2CC3=C4CC(=O)OC(c5ccoc5)[C@]4(C)CCC3[C@@](C)(C2=O)C(CC(=O)OC)C1(C)C (stereo partly specified)	nt	nt	-2%	nt	nt	-2%
Fc1cc2[nH]c(=S)[nH]c2c(Br)c1N1CCSCC1	-5	-29%	?	?	?	-23%
Cn1c(=O)c2c(-c3ccccc3Cl)n(-c3cc(Cl)ccc3O)cc2n(C)c1=O	nt	nt	21µM*	nt	nt	?

Source: PubChem BioAssay (National Center for Advancing Translational Sciences (NCATS))
